# Data reported in PubChem BioAssay AID1259251 (The Scripps Research Institute Molecular Screening Center, 2017).
# Screen size: about 30,000 compounds; about 580 (1.9%) were called active. This is one part of a sample in which actives are shown more often than they occur. No stated cut-off is given here; in the data, active means inhibition above about 43%; inactive means the rest.
# Target: Serine/threonine-protein kinase ULK1 (Homo sapiens) (UniProt O75385)
# Experiment: inhibition of human autophagy kinase ULK1 – biochemical, AlphaScreen, primary screen (AID 1259251);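 further: 0% = median of compound wells and 100% = no enzyme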
# Details: AlphaScreen Atg13 phosphorylation by ULK1, luminescence; at 5.96 µM; active compounds read high
# Sequence of Serine/threonine-protein kinase ULK1 (Homo sapiens) (O75385 whole entry, looked up): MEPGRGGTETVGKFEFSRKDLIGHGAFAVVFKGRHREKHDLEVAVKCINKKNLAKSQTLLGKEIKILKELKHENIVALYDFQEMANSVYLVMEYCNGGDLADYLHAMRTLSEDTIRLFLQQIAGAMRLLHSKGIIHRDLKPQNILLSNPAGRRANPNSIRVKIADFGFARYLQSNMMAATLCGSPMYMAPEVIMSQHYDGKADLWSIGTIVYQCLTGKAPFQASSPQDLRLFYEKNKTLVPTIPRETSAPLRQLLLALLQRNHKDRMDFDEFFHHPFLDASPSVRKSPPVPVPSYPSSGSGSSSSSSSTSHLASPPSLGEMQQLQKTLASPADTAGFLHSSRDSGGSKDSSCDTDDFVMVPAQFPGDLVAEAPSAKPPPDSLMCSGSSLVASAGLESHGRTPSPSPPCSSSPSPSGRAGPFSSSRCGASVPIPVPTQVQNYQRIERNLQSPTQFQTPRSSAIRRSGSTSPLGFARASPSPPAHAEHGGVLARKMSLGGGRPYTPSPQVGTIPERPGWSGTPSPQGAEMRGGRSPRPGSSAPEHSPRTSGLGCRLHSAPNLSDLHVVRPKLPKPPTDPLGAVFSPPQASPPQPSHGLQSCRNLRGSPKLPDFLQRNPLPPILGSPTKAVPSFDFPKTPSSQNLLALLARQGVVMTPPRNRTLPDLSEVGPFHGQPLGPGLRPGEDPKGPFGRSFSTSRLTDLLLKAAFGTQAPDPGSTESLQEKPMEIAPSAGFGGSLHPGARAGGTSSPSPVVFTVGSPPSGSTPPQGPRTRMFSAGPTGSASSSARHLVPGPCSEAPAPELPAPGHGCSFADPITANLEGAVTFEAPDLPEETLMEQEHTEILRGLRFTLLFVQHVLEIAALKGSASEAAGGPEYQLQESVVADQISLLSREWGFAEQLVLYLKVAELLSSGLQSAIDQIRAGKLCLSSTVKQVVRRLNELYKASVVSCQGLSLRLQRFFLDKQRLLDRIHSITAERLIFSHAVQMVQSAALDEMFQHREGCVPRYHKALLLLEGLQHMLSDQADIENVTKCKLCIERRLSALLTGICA
row,SMILES,inhibition
1,CC1(C(=O)Nc2ccc(-c3cn[nH]c3)cc2)COc2ccccc2C1 (configuration not stated),-8.37% (inactive)
2,CN1CCN(c2ncn(-c3ccc(Nc4nccc(-c5ccc(NS(C)(=O)=O)cc5)n4)cc3)n2)CC1,63.3% (active)
3,Cc1cnc(-c2ccc(N3CCOCC3)nc2)nc1NCCN1CCOCC1,2.67% (inactive)
4,FC(F)(F)c1ccc(Cn2cnc3c(Nc4ccccc4)nc(N4CCN(c5ccccn5)CC4)nc32)cc1,-7.96% (inactive)
5,COCCn1nnnc1C(c1cc2ccc(C)cc2[nH]c1=O)N1CCc2ccccc21 (configuration not stated),-5.34% (inactive)
6,c1ccc(CN2CCC(Nc3ccnc(NC4CCN(Cc5ccccc5)CC4)n3)CC2)cc1,-6.32% (inactive)
7,Fc1cc(-c2nc(Nc3ccc(CN4CCOCC4)cc3)ncc2F)cc(N2CCOCC2)c1,13.5% (inactive)
8,Cn1c(Nc2nc3ccc(C(=O)NCCO)cc3s2)nc2ccccc21,20.6% (inactive)
9,Cc1cc(NC2CC2)nc(N2CCCC2CO)n1 (configuration not stated),-3.85% (inactive)
10,COc1nc(Nc2ccccc2)nc(-c2ccc(C(=O)NC3CC3)cc2)n1,22.8% (inactive)
11,O=C(NC1CC1)c1ccc(-c2nccc(NCc3nc4ccccc4[nH]3)n2)cc1,-2.79% (inactive)
12,c1ccc(CN2CCC(Nc3nc(NCCN4CCOCC4)c4ncn(C5CCCCC5)c4n3)CC2)cc1,7.74% (inactive)
13,COCCNc1cc(-c2ccc(F)cc2)nc(C)n1,0.77% (inactive)
14,Nc1nc(Nc2cnccn2)cc(NC2CCN(Cc3ccccc3)CC2)n1,-0.08% (inactive)
15,O=C1CCCN1CCCNc1nc(Nc2cnccn2)nc2nc[nH]c12,-13.6% (inactive)
16,Cn1c(Nc2nc(NC3CC3)c3ncn(C4CCCCC4)c3n2)nc2ccccc21,36.9% (inactive)
17,O=C(Nc1ccccc1)c1ccc2nc(NCCN3CCOCC3)sc2c1,2.47% (inactive)
18,COc1cc(C(=O)N2CCOCC2)ccc1Nc1cc(NCc2cccc(S(C)(=O)=O)c2)c(C(F)(F)F)cn1,-14.6% (inactive)
19,O=C(Nc1ccc2[nH]ncc2c1)[C@H]1C[C@@H](O)CN1C(=O)Cc1ccc(Br)cc1,5.77% (inactive)
20,Oc1ccc(CCNc2nc(Nc3ccncn3)nc3c2ncn3C2CCCCC2)cc1,14.6% (inactive)
21,CC(C)(C)c1nc(-c2cccc(NS(=O)(=O)c3c(F)cccc3F)c2F)c(-c2ccnc(N)n2)s1,66.2% (active)
22,CCN(CC)CCNC(=O)c1cc(S(C)(=O)=O)ccc1OC,13% (inactive)
23,COc1ccc2c(c1)CC(C(=O)Nc1nc3ccc(-c4cn[nH]c4C)cc3s1)CO2 (configuration not stated),-7.18% (inactive)
24,CNC(=O)c1cc(F)ccc1Nc1cc(Nc2ccc3[nH]ncc3c2)ncc1C(F)(F)F,78.3% (active)
25,COc1cc(NC(=O)c2ccnc(-c3c(C)noc3C)c2)cc(OC)c1OC,3.86% (inactive)

row,SMILES,inhibition
1,COc1cc2nc(-c3csc4ccccc34)nc(Nc3ccc(Oc4ccccc4)cc3)c2cc1OC,-36.4% (inactive)
2,Cn1cc(-c2cc(Nc3ccc(N4CCOCC4)cn3)ncc2Cl)cn1,53.2% (active)
3,CC(C)N(CCNC(=O)c1ccnc(Nc2ccc(C(F)(F)F)cc2)c1)C(C)C,-25.3% (inactive)
4,COc1cccc(Nc2nccc(-c3ccc4c(=O)n(C5CC5)c(C)nc4c3)n2)c1,21.2% (inactive)
5,FC(F)(F)c1ccc(Cn2cnc3c(Nc4ccc5c(c4)OCO5)nc(N4CCC(N5CCOCC5)CC4)nc32)cc1,10% (inactive)
6,COc1cc2nc(Nc3ccc(-n4ccnc4)cc3)nc(Nc3cc(OC)c(OC)c(OC)c3)c2cc1OC,-15.5% (inactive)
7,Fc1cnc(Nc2ccc(N3CCNCC3)cc2)cc1-n1cnc(Nc2ccccc2)n1,90.4% (active)
8,c1cc(-c2ocnc2-c2ncco2)cc(Nc2ccc(N3CCOCC3)cc2)n1,-5.51% (inactive)
9,Cn1cc(-c2cc(Nc3ccc(-n4cnc(N5CCC(O)CC5)n4)cc3)ncc2Cl)cn1,-17% (inactive)
10,CNC(=O)c1cc(F)ccc1Nc1cc(Nc2ccc(NC(C)=O)cn2)ncc1C(F)(F)F,89% (active)
11,CNC(=O)c1cc(F)ccc1Nc1cc(Nc2ccc3nc[nH]c3c2)ncc1C(F)(F)F,3.83% (inactive)
12,CCOC(=O)c1cc[n+](CC(=O)c2ccc(NC(=O)c3ccccc3)cc2)cc1,3.76% (inactive)
13,CC(=O)Nc1ccc(Nc2ncnc3nc(N4CCOCC4)[nH]c23)cc1,-7.72% (inactive)
14,O=C(NCc1ccccc1)c1csc(Nc2ccc(N3CCOCC3)cc2)n1,25.3% (inactive)
15,CC(C)c1nc2ccc(-c3ccnn3C)cc2c(=O)[nH]1,-1.76% (inactive)
16,COc1ccc(CCNc2nc(Nc3ncccn3)nc3c2ncn3CCN2CCCC2=O)cc1,27.6% (inactive)
17,CCCN1CCc2c(sc(N)c2C(=O)OC)C1,7.44% (inactive)
18,Cn1cc(-c2ccc3cnc(Nc4ccc(-n5cnc(N6CCOCC6)n5)cc4)nc3c2-c2cnn(C)c2)cn1,51.5% (active)
19,Cc1ccc(CNC(=O)c2cn(C)c3c(=O)n(-c4ccccc4)c(=O)[nH]c23)cc1,1.67% (inactive)
20,O=C(NCCc1ccc(O)cc1)c1csc(Nc2ccc(N3CCOCC3)cc2)n1,13.3% (inactive)
21,CN(C)c1cccc(Nc2nccc(NCc3ccccc3)n2)c1,1.8% (inactive)
22,O=C(NCCO)c1cc(Nc2ccc3[nH]ncc3c2)ccn1,-10.8% (inactive)
23,CC(C)NC(=O)c1cccc(NC(=O)Nc2ccc(-c3ccnc(N)n3)cc2)c1,1.02% (inactive)
24,c1ccc(N2CCN(c3nc(NCCN4CCOCC4)c4ncn(C5CCCCC5)c4n3)CC2)nc1,-0.56% (inactive)
25,CNC(=O)c1ccccc1Nc1cc(Nc2ccc(N3CCOCC3)cc2OC)ncc1F,16.4% (inactive)

row,SMILES,inhibition
1,CC(C)n1c(N2CCOCC2)nc2c(NCc3ccccc3)ncnc21,-2.96% (inactive)
2,COc1cc(OC)nc(Oc2ccccc2/C=N/N(C)C(N)=S)n1,10.3% (inactive)
3,Cc1c[nH]c2ncnc(-c3ccc4c(C(=O)Nc5cccc(C(=O)NC(C)C)c5)n(CC5CC5)nc4c3)c12,50.2% (active)
4,CCCNc1nc(NCc2cccnc2)nc2c1ncn2Cc1ccc(C(F)(F)F)cc1,-9.26% (inactive)
5,CC(=O)NNC(=O)C(C)Oc1ccc(Cl)cc1Cl (configuration not stated),3.12% (inactive)
6,FC(F)(F)c1cnc(Nc2ccc(N3CCOCC3)cc2)cc1-n1ncc2ccccc21,2.76% (inactive)
7,O=C(Oc1ccc([N+](=O)[O-])cc1)c1ccc2c(c1)C(=O)N(c1ccc([N+](=O)[O-])cc1)C2=O,8.64% (inactive)
8,COc1ccc(-c2nc3ncnc(NCCc4ccc(O)cc4)c3[nH]2)cn1,-9.33% (inactive)
9,CN(C)c1cccc(Nc2nc3ccc(C(=O)Nc4ccc(N5CCOCC5)cc4)cc3s2)c1,24.1% (inactive)
10,O=C(Nc1ccc(-c2cn[nH]c2)cc1)C1CCc2ccccc2O1 (configuration not stated),12.4% (inactive)
11,CC(=O)c1cccc(-c2nccc(Nc3ccccc3)n2)c1,-2.99% (inactive)
12,COc1cc(N2CCOCC2)ccc1Nc1cc(Nc2ccccc2C(N)=O)ccn1,7.87% (inactive)
13,C[C@@H](CN)Oc1ncccc1C(=O)Nc1ccc2[nH]ncc2c1,0.92% (inactive)
14,CN1CCN(C(=O)c2ccc(-c3cc(NCc4cccc(C(F)(F)F)c4)ncn3)cc2)CC1,-4.67% (inactive)
15,COc1cc(NC(=O)c2cnc(Nc3ccc(C(F)(F)F)cc3)s2)cc(OC)c1OC,-10.3% (inactive)
16,Cc1ncccc1-c1ncn(-c2ccc(Nc3nccc(-c4cc(F)cc(N5CCOCC5)c4)n3)cc2)n1,5.38% (inactive)
17,C/C(CC(=O)NC1CCCC1)=N\NC(=O)COc1cccc(C)c1,-34.7% (inactive)
18,CNC(=O)c1ccccc1Nc1ccnc(Nc2ccc(N3CCOCC3)cc2)c1,6.96% (inactive)
19,O=C(Nc1ccc(N2CCOCC2)cc1)c1ccc2nc(Nc3ccncc3)sc2c1,52.9% (active)
20,O=C(Nc1ccc(N2CCOCC2)cc1)c1csc(Nc2ccc(-n3ccnc3)cc2)n1,47.9% (active)
21,CN(C)c1cccc(Nc2nc(NCCO)c3[nH]cnc3n2)c1,15.6% (inactive)
22,COc1cc(Nc2cc(NC3CC3)ncn2)cc(OC)c1OC,-5.2% (inactive)
23,CNC(=O)c1ccccc1Nc1cc(NC(=O)Cc2ccc([N+](=O)[O-])cc2)ncc1C(F)(F)F,40.8% (inactive)
24,CNC(=O)c1cc(F)ccc1Nc1cc(Nc2ccc3c(c2)CCC(=O)N3)ncc1C(F)(F)F,85.8% (active)
25,O=C1CCCN1CCCNc1nc(Nc2ccc3ncccc3c2)nc2nc[nH]c12,67.6% (active)

row,SMILES,inhibition
1,COc1cccc(CN(CCN(C)C)C(=O)c2cn3cc(-c4ccnc(N)n4)ccc3n2)c1,0.96% (inactive)
2,CC(C)n1cnc2c(Nc3ccc(N4CCOCC4)cc3)nc(NC3CCC(O)CC3)nc21 (configuration not stated),43.6% (active)
3,Cn1cc(-c2nc(Nc3ccc(-n4cnc(N5CCC(O)CC5)n4)cc3)ncc2Br)cn1,85.1% (active)
4,CC[C@H]1OC(=O)[C@H](C)C(=O)[C@H](C)[C@@H](O[C@@H]2O[C@H](C)C[C@H](N(C)C)[C@H]2O)[C@](C)(OC)C[C@@H](C)C(=O)[C@H](C)[C@@H]2N(CCCCn3cnc(-c4cccnc4)c3)C(=O)OC21C (some centres not stated),-2.96% (inactive)
5,C1=C2[C@@H](c3ccccc3)N3CCC[C@@H]3[C@H]3CCC[C@@]23OCC1,-9.95% (inactive)
6,CNC(=O)c1ccccc1Nc1cc(NC(=O)C2(c3ccccc3)CC2)ncc1C(F)(F)F,-23.5% (inactive)
7,COc1cc(CNC(=O)c2cnc3cc(-c4cn[nH]c4)ccn23)cc(OC)c1,-6.5% (inactive)
8,COc1ccc(CNC(=O)c2c[nH]c3cc(-c4cn[nH]c4)ccc23)cc1,-3.48% (inactive)
9,Cc1ccc(-c2ncn(-c3ccc(Nc4ncc(F)c(-c5cccc(N6CCOCC6)c5)n4)cc3)n2)cn1,-16.4% (inactive)
10,Cn1c(Nc2nc(NCc3cccc(C(F)(F)F)c3)c3ncn(C4CCCCC4)c3n2)nc2ccccc21,8.91% (inactive)
11,CCNc1ncc(C)c(NCCc2ccc(OC)cc2)n1,-7.79% (inactive)
12,CC(=O)Nc1ccc(Nc2cc(Nc3ccccn3)nc(N)n2)cc1,-21.9% (inactive)
13,Cc1nn(C)c(C)c1-c1cccc(C(=O)NCCN(C(C)C)C(C)C)n1,-2.03% (inactive)
14,c1ccc(CN2CCC(Nc3nc(-c4ccccc4)nc4c3ncn4C3CCCCC3)CC2)cc1,-30.6% (inactive)
15,CN1CCc2nc(NC(=O)c3ccc(Cl)cc3Cl)sc2C1,-7.21% (inactive)
16,COc1ccc(CCNc2cc(-c3csc4ccccc34)ncn2)cc1,-12% (inactive)
17,CCN(CC)CCNC(=O)c1ccc(Nc2cc(Nc3ccccc3C(=O)NC)c(C(F)(F)F)cn2)nc1,92.4% (active)
18,COc1ccc(CCNc2cc(NC3CCN(Cc4ccccc4)CC3)ncn2)cc1,-6.44% (inactive)
19,Cc1nn(C)c(C)c1-c1nc2ccc(C(=O)NCCO)cc2s1,1.9% (inactive)
20,O=C(NC1CC1)c1cccc(Nc2cccnc2)n1,-1.02% (inactive)
21,Cc1ncn(-c2ccc(Nc3nccc(-c4cc(C#N)cc(NC5CCN(C)CC5)c4)n3)cc2)n1,3.12% (inactive)
22,CCN(CC)CCNC(=O)c1ccc(Nc2cc(Nc3ccccc3C(=O)NC)c(C(F)(F)F)cn2)c(C)c1,88.5% (active)
